Measurements taken from the supplement of paper PMC11628255, “Interference of metal ions on the bioluminescent signal of firefly, Renilla, and NanoLuc luciferases in high-throughput screening assays” (Frontiers in Chemistry, 2024).
± gives the standard deviation of the averaged measurements.

Test system: firefly luciferase (FLuc)
Test: residual bioluminescent signal relative to negative (DMSO) control; higher = less interference (more residual luciferase signal)
Description: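 Purified luciferase (FLuc 10 nM + 10 uM D-luciferin; NLuc 10 pM + 10 uM furimazine; RLuc 50 pM + 2 uM coelenterazine) in 384-well plates; metal salt pre-incubated with enzyme 10 min at RT, substrate added and luminescence read after 10 min. Signal normalised to plate DMSO negative control (% N_VALUE = x/mean neg *100); triplicate wells at 0.01, 1 and 5 mM salt.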

[1] = metal salt concentration 0.01 mM, HEPES conditions (100 mM HEPES, 5 mM MgSO4, 10 uM ATP, pH 7.5)
[2] = metal salt concentration 0.01 mM, screening conditions (0.5 mM Tris, 50 mM glycine, 0.5 mM EDTA, 5 mM MgSO4, 10 uM ATP, pH 7.6)
[3] = metal salt concentration 1 mM, HEPES conditions (100 mM HEPES, 5 mM MgSO4, 10 uM ATP, pH 7.5)
[4] = metal salt concentration 1 mM, screening conditions (0.5 mM Tris, 50 mM glycine, 0.5 mM EDTA, 5 mM MgSO4, 10 uM ATP, pH 7.6)
[5] = metal salt concentration 5 mM, HEPES conditions (100 mM HEPES, 5 mM MgSO4, 10 uM ATP, pH 7.5)
[6] = metal salt concentration 5 mM, screening conditions (0.5 mM Tris, 50 mM glycine, 0.5 mM EDTA, 5 mM MgSO4, 10 uM ATP, pH 7.6)

With `O=[N+]([O-])[O-].O=[N+]([O-])[O-].[Cu+2]` [copper(II) nitrate] the residual bioluminescent signal [1] was 2.58 ± 1%, the residual bioluminescent signal [2] was 108 ± 11% and the residual bioluminescent signal [3] was 0.407%. It also gave a residual bioluminescent signal [4] of 0.712 ± 0.4%, a residual bioluminescent signal [5] of 0.95 ± 0.62% and a residual bioluminescent signal [6] of 0.553 ± 0.32%.

With `O=[N+]([O-])[O-].[Li+]` [lithium nitrate] the residual bioluminescent signal [1] was 92.2 ± 20%, the residual bioluminescent signal [2] was 93 ± 5.3% and the residual bioluminescent signal [3] was 92.2 ± 40%. It also gave a residual bioluminescent signal [4] of 85.8 ± 4.8%, a residual bioluminescent signal [5] of 90.5 ± 3.9% and a residual bioluminescent signal [6] of 74.5 ± 2.7%.

In the case of `O=[N+]([O-])[O-].O=[N+]([O-])[O-].O=[N+]([O-])[O-].[Ga+3]` [gallium(III) nitrate], the residual bioluminescent signal [1] is reported as 86.3 ± 16%, the residual bioluminescent signal [2] is reported as 3.77 ± 5% and the residual bioluminescent signal [3] is reported as 72.6 ± 17%. The residual bioluminescent signal [4] was 0.264 ± 0.091%, the residual bioluminescent signal [5] was 0.679 ± 0.47% and the residual bioluminescent signal [6] was 0.474 ± 0.48%.

`O=[N+]([O-])[O-].O=[N+]([O-])[O-].[Cd+2]` [cadmium nitrate] showed a residual bioluminescent signal [1] of 2.44 ± 1.8%, a residual bioluminescent signal [2] of 95.2 ± 4.7% and a residual bioluminescent signal [3] of 1.09 ± 0.62%. The residual bioluminescent signal [4] was 0.343 ± 0.12%, the residual bioluminescent signal [5] was 1.09 ± 0.62% and the residual bioluminescent signal [6] was 0.211 ± 0.17%.

`O=[N+]([O-])[O-].[Na+]` [sodium nitrate] was tested, and the residual bioluminescent signal [1] was 90 ± 7.6%, the residual bioluminescent signal [2] was 79.1 ± 6.3% and the residual bioluminescent signal [3] was 72.4 ± 18%. The residual bioluminescent signal [4] was 71.7 ± 2.9%, the residual bioluminescent signal [5] was 60 ± 13% and the residual bioluminescent signal [6] was 50 ± 4.3%.

In the case of `O=[N+]([O-])[O-].O=[N+]([O-])[O-].[Pb+2]` [lead(II) nitrate], the residual bioluminescent signal [1] is reported as 3.12 ± 1.6%, the residual bioluminescent signal [2] is reported as 93.3 ± 4.7% and the residual bioluminescent signal [3] is reported as 0.814 ± 0.41%. For the same compound, the residual bioluminescent signal [4] was 0.685 ± 0.48%, the residual bioluminescent signal [5] was 0.95 ± 0.23% and the residual bioluminescent signal [6] was 0.343 ± 0.17%.
